A3G deaminase = APOBEC3G DNA deaminase inhibitors, primary screen, biochemical, fluorescence, single-stranded DNA substrate, uHTS; DNA dC->dU-editing enzyme APOBEC-3G (Homo sapiens), Q9HC16; recombinant A3G, ssDNA deamination FAM/TAMRA fluorescence; inhibition, % at 20 µM; actives 0.28% (n = 330,000); AID 493012, 2011;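 active = inhibition of at least 40% at 20 µM, with no more than 30% in the related APOBEC3A deaminase screen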;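 also: plate controls were DMSO wells with A3G for no effect and wells lacking A3G enzyme for full effect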
Target sequence (Q9HC16 whole entry, looked up): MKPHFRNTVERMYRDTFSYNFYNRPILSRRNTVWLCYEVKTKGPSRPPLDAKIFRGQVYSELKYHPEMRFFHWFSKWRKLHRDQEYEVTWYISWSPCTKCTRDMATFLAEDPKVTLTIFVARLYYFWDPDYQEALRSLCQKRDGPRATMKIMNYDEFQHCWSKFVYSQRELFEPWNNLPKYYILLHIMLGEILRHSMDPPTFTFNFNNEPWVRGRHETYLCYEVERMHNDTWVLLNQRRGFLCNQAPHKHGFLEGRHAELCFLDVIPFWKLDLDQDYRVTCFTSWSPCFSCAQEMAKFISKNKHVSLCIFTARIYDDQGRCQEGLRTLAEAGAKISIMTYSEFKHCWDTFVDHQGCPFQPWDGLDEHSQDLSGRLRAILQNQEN
A3A deaminase = APOBEC3A ssDNA deaminase inhibitors, primary screen, selectivity assay for APOBEC3G inhibitor project, biochemical, FAM/TAMRA oligo cleavage fluorescence; DNA dC->dU-editing enzyme APOBEC-3A (Homo sapiens), P31941; recombinant A3A, FAM/TAMRA ssDNA deamination fluorescence; inhibition, % at 20 µM; actives 0.41% (n = 330,000);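 active = at least 40% inhibition at 20 µM here, with at most 30% in a related deaminase screen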;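 also: plate controls were A3A with DMSO for no effect and wells lacking A3A enzyme for full effect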
Target sequence (P31941 whole entry, looked up): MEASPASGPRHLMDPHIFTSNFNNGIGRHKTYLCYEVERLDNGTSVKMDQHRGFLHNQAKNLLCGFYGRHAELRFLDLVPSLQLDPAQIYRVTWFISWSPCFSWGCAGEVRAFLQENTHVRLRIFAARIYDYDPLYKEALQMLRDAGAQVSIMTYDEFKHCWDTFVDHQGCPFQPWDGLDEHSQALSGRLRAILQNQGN
ADAM17 inh = ADAM17 inhibitors, primary screen, biochemical, QFRET | Disintegrin and metalloproteinase domain-containing protein 17 (Homo sapiens), P78536 | recombinant ADAM17, EDANS/DABCYL FRET peptide cleavage | inhibition, % at 6.95 µM | actives 0.83% (n = 370,000) | AID 720648, 2013;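 active = inhibition above the mean of compounds lying between control limits plus 3 SD, set per campaign, cut at about 8.5% in these data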;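 also: 0% = DMSO-only wells as the low control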
NRP1-CendR mod = modulators of CendR peptide binding to NRP-1, primary screen, biochemical, fluorescence polarization, uHTS. inhibition, % at 25 µM. actives 0.85% (n = 360,000). Neuropilin-1 (Homo sapiens), O14786. FAM-RPARPAR peptide binding to NRP-1. AID 602438, 2012;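 active = inhibition or corrected inhibition above about 18%, plus a signal ratio from 0.5 to 1.5, limit read from the data, passing the limit was not always enough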
ADAM10 inh = human ADAM10 inhibitors, primary screen, biochemical, QFRET, HTS; Disintegrin and metalloproteinase domain-containing protein 10 (Homo sapiens), O14672; recombinant ADAM10, EDANS/DABCYL FRET peptide cleavage, 3 h; inhibition, % at 7 µM; actives 0.62% (n = 370,000); AID 720582, 2013;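 active = inhibition above a per-campaign cutoff equal to the mean of compounds falling between control-based bounds plus 3 SD, cut at about 20% in these data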;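 also: 0% = DMSO wells while the 100% control is not disclosed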
ADAM10 confirm = human ADAM10 inhibitors, confirmation, biochemical, QFRET, triplicate; ADAM10 QFRET peptide cleavage, EDANS fluorescence; AID 743208, 2013; shares compounds with ADAM10 inh; actives 1% (n = 2,100); inhibition, % at 6.95 µM;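 active = inhibition above about 20% chosen separately for each screening run, limit read from the data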;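 also: 0% = DMSO wells and 100% = marimastat wells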
ADAM17 ctr = ADAM17 inhibitors, counter-screen for ADAM10 exosite inhibitor project, biochemical, QFRET, high throughput; shares compounds with ADAM10 inh; ADAM17 QFRET peptide cleavage, EDANS fluorescence; inhibition, % at 6.95 µM; actives 0.5% (n = 2,100);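 active = mean triplicate inhibition above the solvent-only control wells' mean plus 3 SD, cut at about 12% in these data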;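 also: 0% = DMSO wells and 100% = marimastat wells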
Starred values were filed as active, the others as inactive. Sampled rows, rich in hits. Any-hit rate of the full collection: about 2.4%.

Results for Cc1cccc(CCNC(=O)CCc2nc(-c3ccccc3F)no2)c1 ?
A3G deaminase: -3; A3A deaminase: 0; ADAM17 inh: 4; NRP1-CendR mod: -4; ADAM10 inh: 20*; ADAM10 confirm: 1; ADAM17 ctr: 1

Results for CCN1CCN(c2ccc(S(=O)(=O)N3CCOCC3)cc2NC(=O)CC(C)C)CC1 ?
A3G deaminase: 2; A3A deaminase: 3; ADAM17 inh: 4; NRP1-CendR mod: 10; ADAM10 inh: -15

What do the screens show for `COC(=O)[C@]12C[C@H](CC(=O)NCCCN3CCCC3=O)C(=O)N(CCc3ccc(OC)c(OC)c3)C1=C[C@H](C(C)(C)C)O[C@@H]2C`?
ADAM17 inh: 2; ADAM10 inh: 1

How did Cn1cc(CCOCc2ccccc2)c2ccccc21 do in these assays?
ADAM17 inh: -1; ADAM10 inh: -1

Results for CCOC(=O)c1c(N)sc2c(OCC)c(Br)ccc12 ?
A3G deaminase: -4; A3A deaminase: -1; ADAM17 inh: 5; NRP1-CendR mod: -3; ADAM10 inh: 23*; ADAM10 confirm: 6; ADAM17 ctr: 3

What do the screens show for `CC(C)n1nnnc1C1(C)CSCC(=O)N1Cc1cccc(F)c1` (centres undefined)?
ADAM17 inh: -1; ADAM10 inh: 0

How did O=C(CSc1ccc(-c2ccccc2)nn1)c1ccccc1 do in these assays?
A3G deaminase: -3; A3A deaminase: 1; ADAM17 inh: 1; NRP1-CendR mod: -9; ADAM10 inh: -4

What do the screens show for `CNC(=S)NNC(=O)c1noc(C)c1C(=O)N1CCN(C(c2ccccc2)c2ccccc2)CC1`?
A3G deaminase: -4; A3A deaminase: -2; ADAM17 inh: 6; NRP1-CendR mod: -20; ADAM10 inh: 32*; ADAM10 confirm: -1; ADAM17 ctr: 0

How did Cc1cccc(N2CCN(C(=O)C3CCN(c4ncnc5c4nc4n5CCCCC4)CC3)CC2)c1C do in these assays?
A3G deaminase: -3; A3A deaminase: -2; ADAM17 inh: 6; NRP1-CendR mod: 7; ADAM10 inh: 4

What do the screens show for `COc1ccc(N2CCN(Cc3nc(N)nc(Nc4ccc(C)c(Cl)c4)n3)CC2)cc1`?
A3G deaminase: -2; A3A deaminase: 0; ADAM17 inh: 5; NRP1-CendR mod: -2; ADAM10 inh: 21*; ADAM10 confirm: 1; ADAM17 ctr: 0

Results for CCCCn1c(NCc2cc(C)ccc2O)nc2ccccc21 ?
ADAM17 inh: 6; NRP1-CendR mod: -9; ADAM10 inh: 23*; ADAM10 confirm: 3; ADAM17 ctr: 1

What do the screens show for `O=C(Nc1ccc(Cl)cc1)C1CCCN1S(=O)(=O)c1cccc2cccnc12` (centres undefined)?
ADAM17 inh: 2; ADAM10 inh: 1

What do the screens show for `CCOC(=O)c1c(NC(=O)CSc2nnc(-c3ccccc3)n2CC)sc(C(C)=O)c1C`?
A3G deaminase: 0; A3A deaminase: 2; ADAM17 inh: 4; NRP1-CendR mod: -19; ADAM10 inh: 23*; ADAM10 confirm: -2; ADAM17 ctr: 0

How did COc1ccccc1-c1csc(C(O)c2cccc(Cl)c2)n1 (centres undefined) do in these assays?
ADAM17 inh: 8; NRP1-CendR mod: 1; ADAM10 inh: 23*; ADAM10 confirm: 6; ADAM17 ctr: 2

What do the screens show for `O=C(Nc1ccc(Oc2ccc(NC(=O)c3ccco3)c(NC(=O)c3ccco3)c2)cc1)c1ccco1`?
A3G deaminase: 5; A3A deaminase: 5; ADAM17 inh: 3; NRP1-CendR mod: 0; ADAM10 inh: 7

What do the screens show for `COCC(=O)N(c1ccc(C(C)(C)C)cc1)C(C(=O)NC(C)(C)C)c1cccnc1` (centres undefined)?
ADAM17 inh: -5; ADAM10 inh: -3

What do the screens show for `O=S1(=O)CCSC[C@@H](CN2CCN(c3ccccc3)CC2)N1`?
ADAM17 inh: -1; ADAM10 inh: -5

What do the screens show for `CC(=O)Oc1cccc(Nc2ncnc3ccccc23)c1`?
A3G deaminase: -3; A3A deaminase: -8; ADAM17 inh: 0; NRP1-CendR mod: -1; ADAM10 inh: 83*; ADAM10 confirm: 2; ADAM17 ctr: 0

What do the screens show for `COc1cccc(CN(C)[C@H]2C[C@H]3c4[nH]c5ccccc5c4CCN3C[C@H]2[C@H](C)O)c1OC`?
ADAM17 inh: 2; ADAM10 inh: -16

Results for FC(F)Sc1ccc(NC(=S)NCC2CCCCC2)cc1 ?
A3G deaminase: -9; A3A deaminase: -1; ADAM17 inh: 7; NRP1-CendR mod: 14; ADAM10 inh: 31*; ADAM10 confirm: 2; ADAM17 ctr: 1

How did Cc1ccc2c(c1)N(CCCC(=O)N(C)Cc1ccc(F)cc1)C(=O)CO2 do in these assays?
ADAM17 inh: 0; ADAM10 inh: 0

What do the screens show for `NC(=O)c1ccc(NC(=O)COC(=O)CCSc2ccccc2)cc1`?
A3G deaminase: -8; A3A deaminase: -8; ADAM17 inh: -1; NRP1-CendR mod: 9; ADAM10 inh: -1

What do the screens show for `Oc1ccccc1CN(Cc1ccco1)CC(O)COCc1ccc(Cl)cc1` (centres undefined)?
A3G deaminase: 5; A3A deaminase: 6; ADAM17 inh: 9; NRP1-CendR mod: 12; ADAM10 inh: 23*; ADAM10 confirm: 3; ADAM17 ctr: 1

Results for COc1cc(Br)cc(CNc2ccc(F)c([N+](=O)[O-])c2)c1O ?
A3G deaminase: -2; A3A deaminase: -1; ADAM17 inh: 6; NRP1-CendR mod: 7; ADAM10 inh: 20*; ADAM10 confirm: 4; ADAM17 ctr: 1

Results for CCCC(=O)N1CCC(NS(=O)(=O)c2ccc3c(c2)CCN3C(C)=O)CC1 ?
ADAM17 inh: -5; ADAM10 inh: -15

From PubChem
